Records with an inconclusive call do not appear. Calls of active or inactive are those of the source. Unless noted, the call rests on the fitted dose curve.
Key:
[1] = qHTS assay to identify small molecule agonists of the vitamin D receptor (VDR) signaling pathway - cell viability counter screen (AID 743224; active means well fitted curve in the direction sought with a large enough effect in the repeat runs; an effect the other way counts as inactive or inconclusive; further: nearly all actives have a fitted effect of over 50% in size; further: potency means the concentration at half of the fitted maximal effect); details: VDR-bla HEK293T viability, CellTiter-Glo luminescence, 16 h; series mostly up to 62.6 µM
In short: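 In parallel with the bla FRET readout, cytotoxicity toward VDR-bla cells after 16 h compound exposure was assessed by CellTiter-Glo, with luminescence recorded after a 30 min room-temperature incubation.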

[2] = qHTS assay to identify small molecule antagonists of the vitamin D receptor (VDR) signaling pathway - cell viability counter screen (AID 743225; active means well fitted curve in the direction sought with a large enough effect in the repeat runs; an effect the other way counts as inactive or inconclusive; further: nearly all actives have a fitted effect of over 50% in size; further: potency means the concentration at half of the fitted maximal effect); details: VDR-bla HEK293T viability, CellTiter-Glo luminescence, 16 h; series mostly up to 61 µM
In short: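 Same-well multiplex: following 16 h treatment of HEK 293T cells carrying a UAS-driven beta-lactamase reporter with compound and agonist (3 nM final), and a 2 h FRET substrate step, CellTiter-Glo was added and luminescence read after 30 min.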

[3] = qHTS assay to identify small molecule agonists of the NFkB signaling pathway - cell viability counter screen (AID 1159515); details: NFkB-bla ME-180 viability, CellTiter-Glo luminescence, 5 h; series mostly up to 61 µM; further: nearly all actives have a fitted effect of over 55% in size
In short: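 Plate 2,000 NFkB-bla ME-180 cells/well; incubate overnight. Add compounds, 5 hr at 37 C. Add FRET substrate, 1.5 hr RT. Add CellTiter-Glo, 30 min RT; read luminescence.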

[4] = qHTS assay to identify small molecule agonists of the endoplasmic reticulum stress response signaling pathway (AID 1159516; active means well fitted activation curve with a large enough effect in the signal ratio in the repeat runs, not every such curve was filed as active; the % refers to the signal ratio; further: potency means the concentration at half of the fitted maximal effect); details: ESRE-bla HeLa, ER stress beta-lactamase reporter, 5 h; series mostly up to 61 µM
In short: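 Beta-lactamase expression from the ER stress response element in HeLa reporter cells is quantified with the LiveBLAzer B/G FRET substrate, read at 405 nm excitation after 2 hr at room temperature, following 5 hr compound treatment at 37 C.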

[5] = qHTS assay to identify small molecule agonists of the endoplasmic reticulum stress response signaling pathway - cell viability counter screen (AID 1159517); details: ESRE-bla HeLa viability, CellTiter-Glo luminescence, 5 h; series mostly up to 61 µM; further: nearly all actives have a fitted effect of over 50% in size
In short: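 Cpd-treated ESRE-bla HeLa (5 hr, 37 C) → LiveBLAzer 2 hr RT → CellTiter-Glo 30 min RT → luminescence.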

[6] = qHTS assay to identify small molecule antagonists of the retinoid-related orphan receptor gamma (ROR-gamma) signaling pathway - cell viability counter screen (AID 1159520; active means well fitted curve in the direction sought with a large enough effect in the repeat runs; an effect the other way counts as inactive or inconclusive; further: nearly all actives have a fitted effect of over 50% in size); details: Tet-on RORgamma CHO cells viability, ATP luminescence, 16 h; series mostly up to 92.4 µM
In short: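 Tet-on ROR gamma CHO cells (1,000/well) were plated 4 hr, given compounds in DMSO for 2 hr at 37 C, then induced with 1 uM final doxycycline for 16 hr. Viability was read as ATP by CellTiter-Glo luminescence after 30 min.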

[7] = target: Nuclear receptor ROR-gamma (Homo sapiens) (UniProt P51449); assay: qHTS assay to identify small molecule antagonists of the retinoid-related orphan receptor gamma (ROR-gamma) signaling pathway (AID 1159521; active means well fitted curve in the direction sought with a large enough effect in the repeat runs; an effect the other way counts as inactive or inconclusive; further: nearly all actives have a fitted effect of over 50% in size; further: potency means the concentration at half of the fitted maximal effect); details: Tet-on RORgamma CHO cells, RORE-luciferase, 16 h; series mostly up to 92.4 µM
In short: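 Inducible-expression reporter assay: doxycycline (1 uM final) switched on RORγ in CHO cells bearing a ROR response element-luciferase construct, with test compounds present from 2 h beforehand. Decreased luminescence after 16 h defined antagonist activity.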

[8] = qHTS assay to identify small molecule agonists of the AP-1 signaling pathway - cell viability counter screen (AID 1159525); details: ME-180 AP-1-bla cells viability, ATP luminescence, 5 h; series mostly up to 76.8 µM; further: nearly all actives have a fitted effect of over 55% in size
In short: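 Each titration point was normalised to DMSO and tetra n-octyl ammonium bromide controls. The read was Cell Titer Glo luminescence after 30 min at RT, following 5 h compound exposure of ME-180 AP-1-bla cells at 37 °C.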

[9] = qHTS assay to identify small molecule agonists of the AP-1 signaling pathway (AID 1159526); details: ME-180 (cervical carcinoma) AP-1-bla reporter, beta-lactamase FRET ratio, 5 h; series mostly up to 76.8 µM
[10] = target: Retinoic acid receptor RXR-alpha (Homo sapiens) (UniProt P19793); assay: qHTS assay to identify small molecule agonists of the RXR signaling pathway (AID 1159527); details: HEK293T RXRa-UAS-bla, beta-lactamase ratio, 16 h; series mostly up to 76.8 µM; further: nearly all actives have a fitted effect of over 35% in size
Chain of Retinoic acid receptor RXR-alpha (Homo sapiens) (P19793 whole entry, looked up): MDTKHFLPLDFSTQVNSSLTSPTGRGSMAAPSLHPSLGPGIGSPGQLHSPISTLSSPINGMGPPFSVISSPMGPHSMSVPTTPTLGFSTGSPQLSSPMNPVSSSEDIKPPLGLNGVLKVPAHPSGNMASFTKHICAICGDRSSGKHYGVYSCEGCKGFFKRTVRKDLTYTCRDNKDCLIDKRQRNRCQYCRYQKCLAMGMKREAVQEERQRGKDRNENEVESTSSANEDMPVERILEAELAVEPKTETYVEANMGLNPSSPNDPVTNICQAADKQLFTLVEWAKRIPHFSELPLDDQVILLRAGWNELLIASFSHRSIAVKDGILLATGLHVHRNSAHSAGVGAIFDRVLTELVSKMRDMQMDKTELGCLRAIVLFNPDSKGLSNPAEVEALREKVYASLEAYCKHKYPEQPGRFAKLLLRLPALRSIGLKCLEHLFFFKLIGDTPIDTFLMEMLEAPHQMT
In short: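 Compounds in DMSO were added to RXR-alpha-UAS-bla HEK 293T cells kept in 2% charcoal-stripped serum, and incubated 16 hr at 37 C with 5% CO2. Reporter signal came from a 2 hr B/G FRET substrate step.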

Measured: Potency

CC(C)(Oc1ccc(Cl)cc1)C(=O)OCCCOC(=O)C(C)(C)Oc1ccc(Cl)cc1
not listed: [10]
inactive: all other assays above

Cc1ccccc1N=Nc1ccc(N=Nc2c(O)ccc3ccccc23)c(C)c1
not listed: [1] | [10]
inactive: all other assays above

Oc1ccc(C(O)CNCCCCCCNCC(O)c2ccc(O)c(O)c2)cc1O (stereo unspecified)
not listed: [10]
inactive: all other assays above

CCCC(C)C
not listed: [10]
inactive: all other assays above

Cn1c(NCCN(CCO)CCCc2ccc([N+](=O)[O-])cc2)cc(=O)n(C)c1=O
not listed: [10]
inactive: all other assays above

O=C=NC1CCC(CC2CCC(N=C=O)CC2)CC1 (stereo unspecified)
not listed: [10]
inactive: all other assays above

CC[C@@H]1C[C@H](N(Cc2cc(C(F)(F)F)cc(C(F)(F)F)c2)C(C)=O)c2cc(C(F)(F)F)ccc2N1C(=O)OC(C)C
not listed: [10]
inactive: all other assays above

CCOC(=O)CC(C)C
not listed: [10]
inactive: all other assays above

NC(=S)N/N=C/c1cccnc1
not listed: [10]
inactive: all other assays above

CCCC(=O)OCC
not listed: [1] | [10]
inactive: all other assays above

O=S1(=O)N=C(O)c2ccccc21
not listed: [10]
inactive: all other assays above

CC[C@H](C)[C@@H](C(=O)O)n1sc2ccccc2c1=O
not listed: [10]
inactive: all other assays above

CN1CCN(C2=Nc3cc(Cl)ccc3Nc3ccccc32)CC1
not listed: [1] | [10]
inactive: all other assays above

COc1ccccc1OC(=O)Oc1ccccc1OC
not listed: [10]
inactive: all other assays above

CCOC(=O)C1=C(C)NC(C)=C(C(=O)OC)C1c1cccc([N+](=O)[O-])c1 (stereo unspecified)
not listed: [10]
inactive: all other assays above

Nc1nc(N)c2nc(CNc3ccc(C(=O)N[C@@H](CCC(=O)O)C(=O)O)cc3)cnc2n1
active: [1] 0.0288 µM | [2] 0.0288 µM | [4] 51.3 µM
not listed: [10]
inactive: all other assays above

CCCCCOC(=O)COc1cc(N2C(=O)C3=C(CCCC3)C2=O)c(F)cc1Cl
not listed: [10]
inactive: all other assays above

S=C(S)NCCNC(=S)S
not listed: [2] | [9]
inactive: all other assays above

Cc1cc(NC(=O)C(=O)O)cc(C)c1Oc1ccc(O)c2c1CCC2
not listed: [10]
inactive: all other assays above

Cc1c(Cn2ccnc2)c2ccccc2n1CCC(=O)O
not listed: [2] | [9]
inactive: all other assays above

CC(O)C1CCCCC1 (stereo unspecified)
not listed: [10]
inactive: all other assays above

c1ccc(CNCc2ccccc2)cc1
not listed: [10]
inactive: all other assays above

C=Cc1c(C)c2cc3[nH]c(cc4nc(cc5nc(cc1[nH]2)C(C)=C5CCC(=O)O)C(CCC(=O)O)=C4C)c(C)c3C=C
active: [7] 26.6 µM
not listed: [1] | [2] | [9]
inactive: all other assays above

CCCCOc1ccc(CC(=O)NO)cc1
not listed: [10]
inactive: all other assays above

CC(=O)O[C@@H]1C(=O)O[C@@H]2[C@H]1OC(=O)[C@@H]2OC(C)=O
not listed: [10]
inactive: all other assays above

Cc1cccc(Oc2ccccc2)c1
not listed: [1] | [10]
inactive: all other assays above

CC(C)=CCCC(C)CC=O (stereo unspecified)
not listed: [10]
inactive: all other assays above

Cc1ccc(O)c([C@H](CCN(C(C)C)C(C)C)c2ccccc2)c1
not listed: [1] | [2] | [9]
inactive: all other assays above

CCN(CC)CCc1nc(-c2ccccc2)no1
not listed: [10]
inactive: all other assays above

OCC1CC2CC1C1CCC(CO)C21 (stereo unspecified)
not listed: [10]
inactive: all other assays above

CCOC(=O)CC(=O)c1cc(F)c(Cl)nc1Cl
not listed: [2] | [9]
inactive: all other assays above

Nc1nc(CC(=O)O)cs1
not listed: [10]
inactive: all other assays above

CC(C(=O)O)c1ccc(-c2ccccc2)c(F)c1 (stereo unspecified)
not listed: [10]
inactive: all other assays above

N#Cc1cc2ccccc2c2ccccc12
not listed: [9]
inactive: all other assays above

CCCCC(CC)COCCCN (stereo unspecified)
not listed: [9] | [10]
inactive: all other assays above

O=S1(=O)c2cccc3cccc(c23)N1CCCN1CCN(c2ccc(F)cc2)CC1
not listed: [9] | [10]
inactive: all other assays above

— PubChem BioAssay (Tox21)
